Test results reported in PubChem BioAssay AID588335 (The Scripps Research Institute Molecular Screening Center, 2011).
Screen size: about 360,000 compounds; about 4,500 (1.2%) were called active. For the sample, actives were picked, then their nearest neighbours and some compounds at random. Unmarked numbers belong to inactive results. Rule as the data show it: active = inhibition above about 30%; inactive = the rest.

Assay: inhibition of GDH and TPI enzymes – biochemical, absorbance, full deck, artefact control for M. tuberculosis FBA inhibitor project, primary screen (AID 588335);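 also: 0% = DMSO wells and 100% = wells lacking the enzyme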
Settings: GDH-TPI coupled enzyme counterscreen, NADH absorbance; at 4.8 µM; stronger effect = higher value
`CCCCC1S/C(=N/N=C/c2cccs2)NC1=O` (stereo not drawn) showed an inhibition of 23.8%. In the case of `COc1ccc(NC(=O)C2=CC(c3ccc(OC)c(OC)c3)=NS(=O)(=O)N2C)cc1`, the inhibition is reported as 32.7% (active). For `CCOC(=O)C1(Cc2ccccc2C)CCCN(C(=O)c2ccc(COC)o2)C1` (stereo not drawn), the inhibition was 6.53%. With `Cc1cccc2nc(CNc3ccc(F)cc3)cn12` the inhibition was 10.8%. With `NC(=O)C1CCN(C(=O)c2cc(S(=O)(=O)N3CCN(c4ccccc4)CC3)ccc2Cl)CC1` the inhibition was 0%. With `Cc1c(Cl)c([N+](=O)[O-])nn1Cc1ccc(C(=O)N/N=C\c2cc(Cl)ccc2O)o1` the inhibition was 4.27%. In the case of `C/C(=N\Nc1cccc(C(=O)O)c1)c1ccc2c(c1)Nc1ccccc1S2`, the inhibition is reported as 7.28%. For `COc1ccc(C2=NS(=O)(=O)N(C)C(C(=O)N3CCCCC3)=C2)cc1`, the inhibition was 24.4%. Molecule `Cc1ccc(-c2cc(C(=O)NN)n[nH]2)o1` has an inhibition of -4.43%. With `Cn1c(=O)n(C)c2cc(CNc3ccc(N4CCOCC4)c(C(=O)O)c3)ccc21` the inhibition was 8.39%. Molecule `COc1ccccc1CC(=O)Nc1ccc(S(=O)(=O)N2CCCC2)cc1` has an inhibition of 3.02%. Molecule `Cc1cccc(N2O[C@H]3C=CC2CCCC3)n1` has an inhibition of -10.9%. For `CC(=O)c1sc(NC(=O)c2ccc(C)cc2)nc1C`, the inhibition was 31.3% (active). Molecule `COCOc1cc(O)c(C(=O)/C=C/c2ccc(OCOC)c(OCOC)c2)c(OCOC)c1` has an inhibition of 6.25%. Work on `Cc1cc(/C=N/NC(=O)CC2(C)OCCO2)c(C)n1-c1ccc(Cl)c(Cl)c1` yielded an inhibition of 0.72%. Molecule `CC(=O)c1ccc(N2CCN(C(=O)C3CCN(S(=O)(=O)c4ccc5c(c4)CC(C)N5C(=O)C4CC4)CC3)CC2)cc1` (stereo not drawn) has an inhibition of 23.5%. `Cc1ccccc1C(=O)Nc1ccccc1Sc1ccccc1` showed an inhibition of -10.9%. For `CN(C(=O)CN1C(=O)S/C(=C\c2ccccc2F)C1=O)C1CCS(=O)(=O)C1` (stereo not drawn), the inhibition was 9.17%. For `CC(C)(C)CC(C)(C)NCC(O)COCCOc1ccc(Br)cc1` (stereo not drawn), the inhibition was -7.87%. For `Cc1[nH]c2ccccc2c1/C=C(/C#N)C(=O)NC(C)C`, the inhibition was 6.92%. For `CN(C)c1ccc(/C=N/NC(=O)c2ccc(Cn3cc(Br)cn3)o2)cc1`, the inhibition was 30.7% (active). `COc1ccc(NC(=O)CCCNC(=O)Cn2cnc3sc4c(c3c2=O)CCCC4)cc1OC` gave an inhibition of 4.67%. For `Cn1c(SCC(=O)c2ccccc2)ncc(C(=O)Nc2ccc(F)cc2)c1=O`, the inhibition was 2.1%. Molecule `N#CC1(Nc2ccc3c4c(cccc24)CC3)CCCCC1` has an inhibition of 18.6%. Molecule `Cc1cc(C=O)c(C)n1-c1ccc(NC2CCCCC2)c([N+](=O)[O-])c1` has an inhibition of 0.62%. `CC1(C)CC(=O)C(C2c3ccccc3S(=O)(=O)c3ccccc32)C(=O)C1` gave an inhibition of 3.51%. In the case of `CN1CCCc2cc(C#N)c(=O)[nH]c21`, the inhibition is reported as 34.1% (active). Work on `Cc1ccc2nc(Nc3ncc4c(n3)CC(C)(C)CC4=O)nc(C)c2c1` yielded an inhibition of 1.22%. `CCN(CC)CCCNC(=O)c1ccc2c(=O)n(Cc3ccc4c(c3)OCO4)c(=S)[nH]c2c1` gave an inhibition of 3.66%. Molecule `CCC(CC)C(=O)Nc1cccc(C(=O)N2CCCC2)c1` has an inhibition of 2.12%. With `COc1ccc(NC(=O)N(C)C[C@H]2Oc3ncc(C#C[C@@H](C)O)cc3C(=O)N([C@H](C)CO)C[C@H]2C)cc1` the inhibition was 1.42%. In the case of `O=C(CNC(=O)c1ccccc1)NCC(=O)OCc1ccc(Cl)cc1`, the inhibition is reported as 4.85%. `Cc1ccc(-n2ncc3c2CC(C)(C)CC3NC(=O)Cc2c(C)noc2C)cc1` (stereo not drawn) showed an inhibition of 2.41%. Work on `O=Cc1cn(CCOc2ccc(F)cc2)c2ccccc12` yielded an inhibition of 7.08%. `O=C(NN=CC=Cc1ccccc1)C(O)C(O)C(=O)NN=CC=Cc1ccccc1` (stereo not drawn) gave an inhibition of 20.2%. In the case of `COc1ccc(/C=N/Nc2ncnc3sc4c(c23)CCCC4)cc1O`, the inhibition is reported as 34.2% (active). `COc1ccc(/C=N/Nc2nc(-c3ccc(C)cc3)c(C#N)c(=O)[nH]2)cc1` gave an inhibition of 10%. Work on `CC(C)Nc1ccc(-n2nc3ccccc3[n+]2[O-])cc1` yielded an inhibition of 21.6%. For `COc1ccc(N(CC(=O)N/N=C/c2cccs2)S(=O)(=O)c2ccc(OC)c(OC)c2)cc1`, the inhibition was 7.97%. For `COc1cc(/C=N/Nc2nn3cnnc3c3ccccc23)cc(OC)c1OC`, the inhibition was 43.1% (active). With `CCCN(c1ccc(C)cc1)c1nc(=O)c2cccnc2s1` the inhibition was 8.86%. `COc1cccc(C(=O)Nc2ccc3nc4n(c(=O)c3c2)CCCCC4)c1` gave an inhibition of 13.4%. `Nc1nnn(CC(=O)N/N=C/c2ccccc2)n1` gave an inhibition of 10.1%. With `O=C(CSc1ccccn1)Nc1nc2c(ccc3ccccc32)s1` the inhibition was 13.6%. `Nc1ccccc1-c1nc2ccncc2[nH]1` gave an inhibition of 17.8%. In the case of `COC(=O)N/N=C/c1ccc(-c2ccc(Cl)c(Cl)c2)o1`, the inhibition is reported as 31.5% (active). Work on `CCNC(=S)NNC(=O)c1ccc2ncccc2c1` yielded an inhibition of 7.57%. For `C/C(=N\NC(=S)Nc1ccc(C)cc1)c1cc2ccccc2o1`, the inhibition was 77.5% (active). Molecule `O=c1c2ccccc2[nH]c(=S)n1-c1cccc(Cl)c1` has an inhibition of 9.09%. `Cc1ccc(S(=O)(=O)N2CCCCC2)cc1C(=O)N1CCN(CCO)CC1` gave an inhibition of -15.1%. In the case of `O=C(Nc1ccc(C(=O)O)cc1)/C(=C/c1ccc([N+](=O)[O-])cc1)NC(=O)c1ccccc1`, the inhibition is reported as 32.9% (active). In the case of `CS(=O)(=O)N1CCCC(C(=O)N2CCOCC2)C1` (stereo not drawn), the inhibition is reported as 5.31%. Molecule `CC(=O)N1CCOc2ccc(S(=O)(=O)N3CCN(c4cccc(C(F)(F)F)c4)CC3)cc21` has an inhibition of 6.9%. With `Cc1c(S(=O)(=O)N2CC(C)CC(C)C2)c(=O)n(C)c(=O)n1C` (stereo not drawn) the inhibition was -4.2%. With `C=CCc1cccc2cc(C(=O)OCC)c(=O)oc12` the inhibition was 10.2%. Work on `N#Cc1c(-c2ccccc2)nc(SCc2cccc(C(F)(F)F)c2)[nH]c1=O` yielded an inhibition of -3.35%. For `Cc1ccc(C(=O)N/C(=C/C=C/c2ccccc2)C(=O)NCc2ccco2)cc1`, the inhibition was 48.9% (active). Work on `Cc1cc(C)c2nc3nc(C)cc(C)c3c(N)c2c1` yielded an inhibition of 4.65%. `O=C1COc2ccc(C(=O)COC(=O)c3cccnc3Cl)cc2N1` gave an inhibition of 1.57%. With `C[C@H](NC(=O)C1CCN(S(=O)(=O)c2ccccc2)CC1)C(=O)NCc1ccccc1` the inhibition was -5.08%. Molecule `Cc1ccc(C(=O)COC(=O)CCCC(=O)NC2CCCCC2)cc1[N+](=O)[O-]` has an inhibition of -3%. In the case of `O=C1CC(C(=O)O)NC(=S)N1` (stereo not drawn), the inhibition is reported as -5.96%. In the case of `Cc1noc(NS(=O)(=O)c2ccc(N/C=C/C(=O)c3ccccc3)cc2)c1C`, the inhibition is reported as 32.3% (active). In the case of `CCn1c(SCC(=O)NC2CC2)nnc1-c1ccccc1OC`, the inhibition is reported as -0.34%. `COc1ccc(C#Cc2c(-c3ccc(OC)cc3)oc3ccc(-c4ccc5c(c4)OCO5)cc23)cc1` showed an inhibition of 5.83%. For `Cc1ccc(C(=O)Nc2nnc(-c3ccncc3)s2)o1`, the inhibition was 36.5% (active). In the case of `CCOc1cc(/C=N/NC(=O)c2cccc(S(=O)(=O)N3CCOCC3)c2)ccc1OCC(=O)N(C)C`, the inhibition is reported as 26.9%. `COc1ccc(C(N)c2csc(NC(=O)Nc3cccc(C(F)(F)F)c3)n2)cc1` (stereo not drawn) showed an inhibition of -1.33%. `O=C(CCNC(=O)c1ccccc1)NN=Cc1ccc(Br)o1` showed an inhibition of 8.77%. In the case of `COc1ccc(/C=C2\N=C3CCCN3C2=O)cc1`, the inhibition is reported as 45.7% (active). In the case of `CCCCN(C(=O)c1ccc2ccccc2c1)c1c(N)n(CCCC)c(=O)[nH]c1=O`, the inhibition is reported as 1.27%. With `CCOC(=O)[C@H]1CCC[C@@H](NS(=O)(=O)c2ccc(NC(C)=O)cc2)C1` the inhibition was -3.39%. With `Cc1nc(Cl)cc(N/N=C/c2ccccc2)n1` the inhibition was 39.2% (active). With `CC(C)c1cc(C(=O)O)n[nH]1` the inhibition was 8.57%. In the case of `COc1ccc(CCNC2=CC(=O)CC(C)(C)C2)cc1`, the inhibition is reported as 4.76%. In the case of `COC(=O)Cn1c(O)c(N=NC(=O)OC)c2ccccc21`, the inhibition is reported as 31.6% (active). `COc1ccc(CNC(=O)C(NS(=O)(=O)c2cccc3nsnc23)C(C)C)cc1` (stereo not drawn) showed an inhibition of 1.17%. In the case of `Nc1nc(O)c(CC(=O)O)s1`, the inhibition is reported as 5.96%. With `O=c1c2ccccc2nc2n1C(CSCc1ccccc1)CS2` (stereo not drawn) the inhibition was 2.03%. With `CC(=O)C1=C(O)C(=O)N(c2ccc(S(N)(=O)=O)cc2)C1c1ccccc1F` (stereo not drawn) the inhibition was 32.2% (active). `CC(C)(C)NC(=O)COC(=O)c1cc(Br)ccc1Cl` gave an inhibition of -3.49%. Molecule `C=C(C)CNC(=S)/N=c1\scc(C)n1CC` has an inhibition of 13.2%. `CC(Oc1ccc(F)cc1)C(=O)Nc1cc(S(=O)(=O)N2CCOCC2)ccc1N1CCN(C)CC1` (stereo not drawn) gave an inhibition of -7.32%. `Cn1cnnc1Sc1ccc(S(C)(=O)=O)cc1[N+](=O)[O-]` showed an inhibition of 13%. `Cc1ccc(/C=N/NC(=O)Cn2ccc(C(F)(F)F)n2)o1` showed an inhibition of 7.37%. With `CCC1CCCCN1CCCNC(=O)c1cc2c(Cl)nc3ccccc3c2s1` (stereo not drawn) the inhibition was 0.39%. `CCc1nnc(NS(=O)(=O)c2ccc(NC(=O)c3cccc(OC(F)(F)C(F)F)c3)cc2)s1` gave an inhibition of -13%. `Nc1c(-c2ccc(F)cc2)cnn1C1CCS(=O)(=O)C1` (stereo not drawn) showed an inhibition of 3.77%. In the case of `Cc1cccc(C)c1NC(=O)CNC(=O)c1ccc(N2CCOCC2)c([N+](=O)[O-])c1`, the inhibition is reported as 1.79%. Work on `COc1cccc2[nH]c(C(=O)NCCc3ccccc3)cc12` yielded an inhibition of 2.15%. `Cc1cc(N(C)C)cc(C)[n+]1[O-]` gave an inhibition of -1.57%. With `COCCOC(=O)c1sc(=S)n(CCOC)c1N` the inhibition was 11.4%. In the case of `O=C(NNc1ccccc1Cl)C(O)(c1cccc(C(F)(F)F)c1)c1cccc(C(F)(F)F)c1`, the inhibition is reported as 10.2%.
